This is a sample that favours compounds with a hit; in the whole collection about 12% have one here.
WT yeast gro inh: growth inhibition of WT yeast, mitochondrial fusion screen; mitochondrial fusion phenotypic screen, WT strain; inhibition, % at 10 µM; hit rate 2.1% among 190,000; AID 1362; in the data active means inhibition above about 58%; tested in S. cerevisiae
CHOP inhibitor: CHOP inhibition in unfolded protein response; CHO-K1 CHOP-promoter luciferase, tunicamycin-induced, 15-18 h; inhibition, % at 10 µM; hit rate 3.8% among 220,000;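 active means compounds that reduced the stress-induced luciferase reporter signal by more than about 70% of percent inhibition, limit read from the data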;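 further: 0% = tunicamycin plus vehicle and 100% = wells without tunicamycin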
Arbovirus anti: antivirals against arbovirus infection | arbovirus infection cell-based antiviral screen | inhibition, % at 10 µM | hit rate 0.37% among 200,000; in the data active means inhibition above about 30%
L major viab: inhibitors of Leishmania major promastigote growth; Leishmania major promastigotes, resazurin fluorescence viability; inhibition, % at 10 µM; hit rate 9% among 200,000; AID 1063; in the data active means inhibition above about 50%;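 further: promastigotes grown with compound for 44 hours at 28 °C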
* = called active by the depositor; . = no result given.

SMILES	WT yeast gro inh	CHOP inhibitor	Arbovirus anti	L major viab
CCC(C(=O)Nc1nnc(-c2ccco2)s1)c1ccccc1 (configuration not stated)	8	75*	-4	-2
COc1ccc2nc(/C(C#N)=C\c3ccc(Oc4ccc([N+](=O)[O-])cn4)cc3)[nH]c2c1	12	71*	-18	3
O=C(Nc1ccc(Cl)cn1)c1ccc(COCC(F)(F)C(F)F)o1	10	96*	3	-8
O=C(Cn1cncn1)N/N=C/c1ccccc1O	.	-1	.	.
CN(C)CCN1CCc2ccccc21	-13	0	7	78*
COc1cc(-c2nnc3sc(C4CCCCC4)nn23)cc(OC)c1OC	50	24	-7	49
COc1ccc(-c2noc(CN3CCC(Cc4ccccc4)CC3)n2)cc1	42	60	6	0
COc1ccccc1OCCCCN1CCN(c2ccccc2OC)CC1	-10	-9	-3	2
CCOC(=O)N1CCN(S(=O)(=O)c2ccc(C)cc2)C1c1ccc(OC)cc1 (configuration not stated)	85*	17	13	16
COc1ccccc1/C=C/C(=O)OCc1nc2ccccc2c(=O)[nH]1	-2	28	8	3
NC(=O)c1ccc(NC(=O)COC(=O)c2cccc(Oc3ccccc3)c2)cc1	-2	20	3	-9
O=C(NNc1ccccn1)C(c1ccccc1)c1ccccc1	-5	1	-4	-1
CC/C(C)=N/Nc1nc(-c2cc3cccc(OC)c3oc2=O)cs1	.	-7	.	.
O=C(O)/C=C/C(=O)Nc1ccc(Oc2ncnc3cc(Cl)ccc23)nc1	.	-27	.	.
Cc1cc2ccccn2c1C(C[N+](=O)[O-])c1ccc(N(C)C)cc1 (configuration not stated)	-2	-40	-8	89*
Cc1ncc(CO)c(/C=N/NC(=O)c2ccc(Br)cc2)c1O	-1	66	-10	98*
COC(=O)N/N=C/c1ccc(OC(=O)c2ccco2)c(OC)c1	.	4	.	.
CCOC(=O)c1cc(-c2ccc(OC)cc2)n(CCC(=O)NC2CCN(Cc3ccccc3)CC2)c1C	-2	10	-27	84*
COc1ccccc1Nc1nc(-c2sc(NC(=O)c3ccccc3)nc2C)cs1	10	36	-11	81*
CS(=O)(=O)c1ccc(Cl)c(NC(=O)c2ccc3ccccc3c2)c1	-17	24	-15	-4
Cc1nn(C)c(Cl)c1C(N)=O	-8	4	-1	0
COc1ccc(OC)c(S(=O)(=O)N2CCN(c3ccccn3)CC2)c1	24	10	-4	3
CC(C)(C)c1ccc(/C=C/C(=O)c2ccc(NC3=NCCCS3)cc2)cc1	79	-1	-21	100*
COc1cccc(-n2c(C)cc(/C=C3/C(=N)N4C(=NC3=O)SN=C4S(C)(=O)=O)c2C)c1	-19	20	40*	5
CN1CCN(CC(=O)n2c3c(c4ccccc42)CCCC3)CC1	0	7	11	75*
SMILES	WT yeast gro inh	CHOP inhibitor	Arbovirus anti	L major viab
Cc1ccc(C(=O)C[n+]2ccc(Cc3ccccc3)cc2)cc1	8	6	-4	86*
O=c1cc(NCc2ccco2)[nH]c(=O)n1-c1ccc(Br)cc1	-10	82*	5	-6
Cc1cc(Cl)ccc1OC(C)C(=O)NCCCn1ccnc1 (configuration not stated)	0	-15	-4	-3
O=C(NCc1ccco1)c1ccc(N2CCOCC2)c([N+](=O)[O-])c1	7	-13	1	-4
Cc1ccc(OCCCn2c(CO)nc3ccccc32)cc1	-6	-19	11	7
CCOC(=O)N1CCN(C(=O)c2ccc3nc(N4CCCCC4)sc3c2)CC1	-2	22	-1	3
CCc1nnc(NC(=O)c2ccc3ccccc3n2)s1	48	-10	15	56*
CCOc1ccc(NC(=S)N(CCc2c(C)[nH]c3ccc(C)cc23)Cc2cccnc2)cc1	5	-25	-2	100*
Cc1c(Cl)cccc1NC(=S)NC1CCN(Cc2ccccc2)CC1	8	17	-17	86*
CC(C)(C)c1nc(SCC(=O)Nc2nc3c(s2)CCCC3)c2ccccc2n1	35	54	5	80*
CCOC(=O)c1cc2c(ccn2C)n1CC(=O)N(CC)CC	-18	-9	-4	-3
COCCOCCn1c(/C=C/c2ccccc2)nc2ccccc21	28	3	-1	63*
Cc1ccc(C(C(=O)NCc2ccco2)N(C(=O)CNC(=O)c2cccs2)c2ccc(C)cc2)cc1 (configuration not stated)	-1	24	-2	-5
Cc1cc(OCC(=O)NCCO)cc(C)c1Cl	4	26	1	-2
CC(C)(CO)Nc1nc(N2CCCC2)nc(N2CCCC2)n1	1	43	-1	100*
Fc1cccc(F)c1-n1c(CN2CCCCC2)csc1=S	21	26	-10	56*
CCOC(=O)CSc1nc2c(sc(=S)n2-c2ccc(OCC)cc2)c(=O)[nH]1	-2	-18	42*	-8
N#CC1=C2SCC(O)(c3ccccc3)N2C(=O)CC1c1ccccc1 (configuration not stated)	22	.	-30	92*
COc1ccccc1Oc1ccc(Oc2ccccc2OC)cc1	17	19	1	3
Cc1c(C(=O)Nc2ccc(OCc3ccccc3)cc2)cccc1[N+](=O)[O-]	0	15	2	-4
CN1CCN(C(c2ccccn2)c2cc(Cl)c3cccnc3c2O)CC1 (configuration not stated)	2	-61	-15	-1
CCCCC(=O)Nc1nc(C)c(-c2csc(Nc3cc(OC)ccc3OC)n2)s1	19	58	-19	73*
COc1ccc(OC)c(-n2c(SC)nnc2-c2c[nH]c3ccccc23)c1	-17	22	4	65*
Cc1cc(C)cc(-n2cccc2/C=C2/C(=N)N3C(=NC2=O)SN=C3S(C)(=O)=O)c1	10	17	17	-7
Cc1nc2cc(NC(=O)Nc3cccc4ccccc34)ccc2n1C	-8	14	7	-6
SMILES	WT yeast gro inh	CHOP inhibitor	Arbovirus anti	L major viab
COC(=O)CP(=O)(c1ccccc1)c1ccccc1	69*	-13	5	-4
Cc1ccc(C(O)(c2ccccc2)c2ccccc2C(C)N(C)C)c(C)c1 (configuration not stated)	60	96*	-40	100*
CCSc1ccccc1C(=O)Nc1ccc(S(=O)(=O)NC(C)=O)cc1	-1	-25	2	-7
Cc1ccc(Nc2ncc(C(=O)NCCCN3CCN(C)CC3)c3ccccc23)cc1Cl	-11	23	-26	84*
Cc1ccc(OCC(=O)N2CCC(N3CCCCCC3)CC2)cc1	-23	-13	-2	87*
COc1ccc(CC(=O)Nc2ccc(C(=O)NCC(C)C)cc2)cc1	-24	25	-8	54*
COc1cccc(/C=C/C(=O)NNC(=O)CCN2CCN(Cc3ccccc3)CC2)c1	.	-3	.	.
O=C(CC1C(=O)NCCN1CC1CCCCC1)NCCc1ccc(F)cc1 (configuration not stated)	-1	-4	-1	-4
COc1ccc(CNC(=S)Nc2cc(C)ccc2C)cc1	46	-5	2	16
O=C(COc1ncnc2sccc12)N1CCN(C(=O)c2ccco2)CC1	-1	4	14	-6
